According to PubChem BioAssay (NCATS):
Records with an inconclusive call do not appear. A number with no mark means an inactive call. Calls follow the shape of the dose curve; as a rule, active = well fitted inhibition curve with a large enough effect; inconclusive = small, poorly fitted or top-dose-only effect; inactive = no such curve, though single readings can be large or run the other way.

Experiment: qHTS assay for measurement of the activity of small molecule inhibitors on Zika virus induced Caspase-3 activity in human iPSC derived neural progenitor cells (hNPCs) (AID 1224857); also: % of control where 0% means no effect; nearly all actives have a fitted effect of over 65% in size
Conditions: hNPCs ZIKV-induced caspase-3/7, Caspase-Glo luminescence, 6 h; series mostly up to 45.7 µM; activity change, negative = inhibition: at the top concentration
Method in brief: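 After overnight (16–20 h) culture at 350 cells/well, hNPCs get compound, then ZIKV 2 FFU/cell one hour later. Six hours on, Caspase-Glo 3/7 is added and luminescence measured.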

SMILES | activity change, negative = inhibition
O=C(CN1CCNCC1)NC1CCCCC1 | 2.92%
C[n+]1ccccc1/C=N/O | -18.9%
CCN(CC)CCc1nc(-c2ccccc2)no1 | -12.9%
C1CCN2C[C@@H]3C[C@@H](CN4CCCC[C@@H]34)[C@H]2C1 | -3.13%
CCN(CC)CC1CCCCN1CC(=O)N1c2ccccc2C(=O)Nc2cccnc21 (stereo not drawn) | 3.12%
CN1CCN(C(=O)C2CCCCC2)CC1 | 15%
COCC(=O)Nc1c(I)c(C(=O)NCC(O)CO)c(I)c(C(=O)N(C)CC(O)CO)c1I (stereo not drawn) | -8.25%
CN(C(=O)c1c(O)c2ccccc2n(C)c1=O)c1ccccc1 | 1.23%
CC(=O)SC[C@@H](Cc1ccccc1)C(=O)NCC(=O)OCc1ccccc1 | 6.02%
C/C=C/C(=O)N(CC)c1ccccc1C | -3.62%
Cc1ccsc1C(=CCCN1CCC[C@@H](C(=O)O)C1)c1sccc1C | 24.9%
C[C@@H](c1ncncc1F)C(O)(Cn1cncn1)c1ccc(F)cc1F (stereo partly drawn) | -6.64%
Cc1c(N(C)C)c(=O)n(-c2ccccc2)n1C | 1.06%
CCOC(=O)[C@H](CCc1ccccc1)N[C@@H](C)C(=O)N1Cc2cc(OC)c(OC)cc2C[C@H]1C(=O)O | -5.72%
C[C@H]1COc2c(C3(N)CC3)c(F)cc3c(=O)c(C(=O)O)cn1c23 | -11.1%
COC(=O)c1cccnc1 | 23.1%
O=C(O)Cc1cn(-c2ccccc2)nc1-c1ccc(Cl)cc1 | -2.53%
CCOc1ccc(C(=O)OCCN(CC)CC)cc1 | 9.43%
Cc1cc(O)cc(C)c1Cl | -5.11%

SMILES | activity change, negative = inhibition
CN1C(C)(C)CCCC1(C)C | 11.5%
Cc1ccc2c(c1)c1c3n2CCNC3CCC1 (stereo not drawn) | 0.318%
CCCOC(=O)c1ccc(N)cc1 | 15.3%
O=C(NCC(O)CO)c1c(I)c(C(=O)NCC(O)CO)c(I)c(N(CCO)C(=O)CO)c1I (stereo not drawn) | -1.17%
Cn1c(=O)c2c(ncn2CCO)n(C)c1=O | -5.65%
NNC(=O)CP(=O)(c1ccccc1)c1ccccc1 | 7.93%
Nc1ccncc1N | 0.213%
CC(CN(C)C)C(C)(O)Cc1ccc(Cl)cc1 (stereo not drawn) | 2.08%
O=C(O)[C@@H]1[C@H]2C[C@H]3c4[nH]c5ccccc5c4CCN3C[C@@H]2CC[C@@H]1O | -3.47%
Cn1cc(C(=O)[C@@H]2CCc3nc[nH]c3C2)c2ccccc21 | 6.07%
Cc1c(Cn2ccnc2)c2ccccc2n1CCC(=O)O | 22.6%
Cc1ccc(C(C)C)c(O)c1 | 16.4%
O=C(O)c1ccccc1OP(=O)(O)O | -8.44%
C=CCNC(N)=S | -9.78%
CC1(C)S[C@@H]2[C@H](NC(=O)C(C(=O)O)c3ccccc3)C(=O)N2[C@H]1C(=O)O (stereo partly drawn) | -1.87%
OCC(O)CS (stereo not drawn) | -6.52%
CN1CC(=O)NC1=N | -7.88%
NC(=O)c1ccc([N+](=O)[O-])cc1Cl | -13.5%
COc1ccc(NS(=O)(=O)c2ccc(N)cc2)nn1 | -3.63%
